The supplement of paper PMC6658780
Where a name gives a salt, the structure may show the parent alone. ± gives the standard deviation of the averaged measurements.

Each compound was assayed on Klebsiella pneumoniae KPC-119 (assay: percent growth inhibition of drug + antibiotic vs DMSO control; higher = more growth inhibition). Details: antibiotic (0.125x MIC): gentamicin; 7 µM.

Structure (SMILES)	percent growth inhibition
CC(=O)OC[C@H]1O[C@@H]([S-])[C@H](OC(C)=O)[C@@H](OC(C)=O)[C@@H]1OC(C)=O.CCP(CC)CC.[Au+] [Auranofin]	33.2 ± 9.4%
CO[C@H]1/C=C/O[C@@]2(C)Oc3c(C)c(O)c4c(O)c(c(/C=N/N5CCN(C6CCCC6)CC5)c(O)c4c3C2=O)NC(=O)/C(C)=C\C=C\[C@H](C)[C@H](O)[C@@H](C)[C@@H](O)[C@@H](C)[C@H](OC(C)=O)[C@@H]1C [Rifapentine]	4.75 ± 13%
CN(C)c1ccc(O)c2c1C[C@H]1C[C@H]3[C@H](N(C)C)C(O)=C(C(N)=O)C(=O)[C@@]3(O)C(O)=C1C2=O [Minocycline hydrochloride]	6.41 ± 2.8%
NC[C@@H]1O[C@H](O[C@H]2[C@@H](O)[C@H](O[C@@H]3[C@@H](O)[C@H](N)C[C@H](N)[C@H]3O[C@H]3O[C@H](CO)[C@@H](O)[C@H](O)[C@H]3N)O[C@@H]2CO)[C@H](N)[C@@H](O)[C@@H]1O [Paromomycin sulfate]	8.59 ± 1.5%
CO[C@@]1(NC(=O)Cc2cccs2)C(=O)N2C(C(=O)O)=C(COC(N)=O)CS[C@@H]21 [Cefoxitin sodium salt]	8.4 ± 13%
CO[C@H]1/C=C/O[C@@]2(C)Oc3c(C)c(O)c4c(c3C2=O)C2=NC3(CCN(CC(C)C)CC3)NC2=C(NC(=O)/C(C)=C\C=C\[C@H](C)[C@H](O)[C@@H](C)[C@@H](O)[C@@H](C)[C@H](OC(C)=O)[C@@H]1C)C4=O [Rifabutin]	41.8 ± 7%
O=C1OCCN1/N=C/c1ccc([N+](=O)[O-])o1 [Furazolidone]	17.8 ± 1.7%
CN[C@@H]1[C@@H](O[C@H]2O[C@H](CO)[C@@H](N)[C@H](O)[C@H]2O)OC2C[C@@H](N)[C@@H](O[C@H]3[C@H](O)[C@@H](O)[C@H](N)C[C@@H]3N)OC2[C@@H]1O (some centres undefined) [Apramycin]	27.9 ± 0.46%
O=C(O)c1cn(-c2ccc(F)cc2)c2cc(N3CCNCC3)c(F)cc2c1=O [Sarafloxacin]	99.81 ± 0.1%
